Data on 10 compounds can be found in PubChem BioAssay (NCATS).

Where “and” joins values, the source holds several entries; their conditions need not be identical. Equal entries are not always repeated. Inconclusive results are not listed. Calls of active or inactive are those of the source. Unless noted, calls follow the shape of the dose curve; as a rule, active = well fitted curve in the direction sought with a large enough effect; inconclusive = small, poorly fitted or top-dose-only effect, or another doubt; inactive = no such curve, though single readings can be large; an effect the other way counts as inactive or inconclusive.

Test [1] in a line: qHTS assay for small molecule agonists of the antioxidant response element (ARE) signaling pathway measured by Nrf2-dependant transcriptional activity (AID 720636; active = well fitted curve in the direction sought with a large enough effect in the repeat runs; an effect the other way counts as inactive or inconclusive; also: % of control where 0% means no effect). In short, it runs like this: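 Nrf2-dependent transcription read as ONE-Glo luciferase signal from ARE-luc HepG2 reporter cells after 16 hr compound treatment at 37 C, 5% CO2, in assay medium with 1% dialyzed FBS.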
On the technique in general: In qHTS, concentration-response curves come from the screen itself.

Test [2] in a line: qHTS assay for small molecule agonists of the antioxidant response element (ARE) signaling pathway measured by Nrf2-dependant transcriptional activity - cell viability counter screen (AID 720653; active = well fitted curve in the direction sought with a large enough effect in the repeat runs; an effect the other way counts as inactive or inconclusive; also: % is scaled to controls: 0 for no effect and ±100 for the full control effect). To be noted: ARE-bla HepG2 viability, CellTiter-Glo ATP luminescence, 16 h; max response: stronger effect = lower value. An outline of the steps:
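ARE-bla HepG2 cells (2,000/well) rested 5 hrs at 37C/5% CO2, then exposed to compounds in DMSO for 16 hrs. Viability was read in the same wells as intracellular ATP by luminescence, 30 min at room temperature after reagent addition.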

A short description of test [3]: qHTS Assay for Identifying Gametocytocidal Compounds (AID 743244).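 Also: % is scaled to controls: 0 for no effect and ±100 for the full control effect; actives lower the fluorescent signal which means gametocytes are killed.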 The note with it: P. falciparum 3D7 stage III-V gametocytes, alamarBlue, 72 h; max response: stronger effect = lower value. An outline of the steps:
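Stage III-V P. falciparum 3D7 gametocytes, 20,000 per well, were exposed to compounds for 72 h at 37C, 5% CO2. AlamarBlue was then added for 24 h and viability was read as fluorescence at Ex 525/Em 598 nm.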

Test [4] is described as follows: qHTS assay for cell viability of HEK293 cells (AID 743288). Also: nearly all actives have a fitted effect of over 50% in size. Also: potency is read from the fitted curve at half-maximal effect. As to max response: % is scaled to controls: 0 for no effect and ±100 for the full control effect. The note with it: ATP luminescence (CellTiter-Glo), 18 h; max response: stronger effect = lower value. An outline of the steps:
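The Tox21 protocol used parental HEK293 cells treated for 18 h at 37 C with compounds delivered by pintool; ATP-coupled luminescence after 30 min at room temperature gave viability.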

Test [5] is described as follows: qHTS assay for cell viability of the p53RE-bla HCT-116 cell line (AID 743292). Also: nearly all actives have a fitted effect of over 55% in size. Also: potency is read from the fitted curve at half-maximal effect. In short, it runs like this:
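ATP-based luminescent viability (CellTiter-Glo, 30 min RT) after 16 h compound treatment at 37 C of p53RE-bla HCT-116 cells, seeded at 4,000 cells/well and rested 5 h before dosing.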

Test [6] has as its target Arylsulfatase A (Homo sapiens) (UniProt P15289). Description: qHTS screen for enhancers of Arylsulfatase A (ASA1): LOPAC Validation Assay (AID 720538). Also: potency is read from the fitted curve at half-maximal effect. In short, it runs like this:
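First, ASA-I179S fibroblasts from an MLD patient adhered for 6 hrs. Next, compounds were added for 48h. Then pNCS substrate (0.5mM final) with lysis buffer reacted 14h at room temperature before NaOH stop and fluorescence measurement.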

Test [7] concerns the target T1, Hexokinase-4 (Homo sapiens) + Glucokinase regulatory protein (Homo sapiens) (UniProt P35557+Q14397). Description: qHTS assay for inhibitors of recombinant human GCK-GKRP interaction: Diaphorase-coupled assay (AID 743205). An outline of the steps: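 Inhibitors of the GCK–GKRP complex relieve GKRP suppression of GCK, detected through a G6PDH–diaphorase cascade reducing resazurin. Human GST-GCK and FLAG-GKRP are used at 10 nM with 5 mM glucose and 0.4 mM ATP.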

Test [8] in a line: qHTS for Activators of Parkin Expression: LOPAC Validation Assay (NLuc Reporter) (AID 720572;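 also: 0% = DMSO and 100% = positive control compound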). In short, it runs like this:
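Neuronal line stably carrying a FLuc/NLuc coincidence reporter under the Parkin promoter, seeded 24 h, then dosed in 7-point series for 24 h at 37 C. NLuc luminescence read after FLuc; normalized to DMSO and positive control (100%).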

Test [9] is described as follows: qHTS for Activators of Parkin Expression: LOPAC Validation Assay (FLuc Reporter) (AID 720573;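 also: 0% = DMSO and 100% = positive control compounds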). An outline of the steps:
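A neuronal cell line harbouring FLuc and NLuc reporters behind the Parkin promoter was exposed to compounds for 24 h. Firefly luciferase signal, measured after 10 min with detection reagent, was scaled to DMSO and positive-control wells.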

Test [10] concerns the target T1, Hexokinase-4 (Homo sapiens) + Glucokinase regulatory protein (Homo sapiens). The test can be described thus: qHTS assay for inhibitors of recombinant human GCK-GKRP interaction: ADP-Glo assay (AID 743206).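 Also: plate controls were DMSO plus enzyme for no effect and no enzyme for full effect.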 An outline of the steps: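 GST-GCK and FLAG-GKRP (15 nM each in the dispensed mix, with 2 uM S6P) react with 0.4 mM ATP and 5 mM glucose (final) in Hepes pH 7.6 for 60 min at room temperature. ADP is measured by ADP-Glo luminescence.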

Test [11] has the same target. Description: qHTS assay for inhibitors of recombinant human GCK-GKRP interaction: HTRF assay (AID 743207).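 Also: 0% = DMSO with GCK present and -100% = DMSO wells lacking GCK.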 An outline of the steps:
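Steps: dispense GCK–GKRP complex (5 nM each, GST- and FLAG-tagged) with 2 uM S6P; pin in compounds; add XL665/Eu-cryptate-labelled antibodies; incubate 60 min at room temperature; read time-resolved FRET at 665 and 615 nm.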

The nature of test [12]: qHTS profiling of the MIPE4 collection as inhibitors of Plasmodium falciparum (3D7) proliferation (AID 743344; call rule not given here;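 also: scaled between DMSO vehicle wells and 0.29 µM artemisinin as full inhibition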). To be noted: P. falciparum 3D7 in erythrocytes, SYBR Green DNA fluorescence, 72 h; at 28.5 µM (top of the series) unless noted. In short, it runs like this:
(§1)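 Erythrocytes infected with P. falciparum (0.3% parasitemia, 2.5% hematocrit) incubated with compounds 72 h at 37 C, 5% CO2. Lysis with saponin/Triton buffer containing SYBR Green I, overnight at room temperature in the dark; DNA fluorescence (485/535 nm) normalised to 0.29 uM artemisinin and DMSO.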

Test [13] can be described thus: qHTS profiling of the MIPE4 collection as inhibitors of Plasmodium falciparum (DD2) proliferation (AID 743345; call rule not given here). To be noted: P. falciparum Dd2 in erythrocytes, SYBR Green DNA, 72 h; at 28.5 µM (top of the series) unless noted. An outline of the steps:
as §1

Test [14] is described as follows: qHTS profiling of the MIPE4 collection as inhibitors of Plasmodium falciparum (DD2) proliferation (Rep 2) (AID 743346; call rule not given here). To be noted: P. falciparum Dd2 in erythrocytes, SYBR Green DNA, 72 h; at 28.5 µM (top of the series) unless noted. An outline of the steps: as §1
A short description of test [15]: qHTS profiling of the MIPE4 collection as inhibitors of Plasmodium falciparum (HB3) proliferation (AID 743347; call rule not given here;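 also: plate controls were DMSO vehicle wells for no effect and artemisinin wells for full effect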). To be noted: P. falciparum HB3 in erythrocytes, SYBR Green DNA, 72 h; at 28.5 µM (top of the series) unless noted. An outline of the steps: as §1
Test [16] in a line: qHTS assay for small molecule antagonists of the retinoid-related orphan receptor gamma (ROR-gamma) signaling pathway - cell viability counter screen (AID 720652; active = well fitted curve in the direction sought with a large enough effect in the repeat runs; an effect the other way counts as inactive or inconclusive;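 also: CHO reporter cells with doxycycline-induced ROR-gamma expression; compound exposure lasted 16 hr before ATP read; % is scaled to controls: 0 for no effect and ±100 for the full control effect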). In short, it runs like this:
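Counter screen in CHO cells carrying TET-inducible ROR-gamma and an ROR response element-luciferase reporter; cells plated 5 hr, compound pinned, doxycycline added, then 16 hr at 37 C. Viability read as intracellular ATP by CellTiter-Glo luminescence.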

Chain of Arylsulfatase A (Homo sapiens) (P15289 whole entry, looked up): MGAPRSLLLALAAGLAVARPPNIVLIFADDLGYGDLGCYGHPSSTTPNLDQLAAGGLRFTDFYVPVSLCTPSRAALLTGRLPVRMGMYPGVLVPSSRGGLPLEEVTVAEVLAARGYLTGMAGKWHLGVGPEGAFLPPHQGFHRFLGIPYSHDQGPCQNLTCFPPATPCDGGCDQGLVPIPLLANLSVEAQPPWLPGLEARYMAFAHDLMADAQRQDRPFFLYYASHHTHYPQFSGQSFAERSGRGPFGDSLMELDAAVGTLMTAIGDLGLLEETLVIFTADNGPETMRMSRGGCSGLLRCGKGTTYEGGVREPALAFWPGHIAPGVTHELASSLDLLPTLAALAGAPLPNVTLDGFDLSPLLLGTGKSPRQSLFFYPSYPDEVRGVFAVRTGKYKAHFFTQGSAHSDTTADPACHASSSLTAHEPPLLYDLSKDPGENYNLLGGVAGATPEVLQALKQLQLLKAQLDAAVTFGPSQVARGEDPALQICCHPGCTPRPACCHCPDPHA
T1 sequence (P35557 whole entry, looked up): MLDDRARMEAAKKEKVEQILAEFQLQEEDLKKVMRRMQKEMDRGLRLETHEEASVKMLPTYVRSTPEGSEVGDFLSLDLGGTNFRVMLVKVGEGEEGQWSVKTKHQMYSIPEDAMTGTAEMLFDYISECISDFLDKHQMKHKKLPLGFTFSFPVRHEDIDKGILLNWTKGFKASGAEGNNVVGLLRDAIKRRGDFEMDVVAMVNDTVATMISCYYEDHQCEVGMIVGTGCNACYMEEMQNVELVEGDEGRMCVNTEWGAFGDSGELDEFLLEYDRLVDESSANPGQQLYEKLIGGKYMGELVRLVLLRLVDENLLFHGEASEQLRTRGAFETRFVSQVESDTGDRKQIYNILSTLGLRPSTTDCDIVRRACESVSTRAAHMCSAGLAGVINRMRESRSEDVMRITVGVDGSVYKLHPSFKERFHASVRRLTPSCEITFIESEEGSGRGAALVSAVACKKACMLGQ
T1 sequence (Q14397 whole entry, looked up): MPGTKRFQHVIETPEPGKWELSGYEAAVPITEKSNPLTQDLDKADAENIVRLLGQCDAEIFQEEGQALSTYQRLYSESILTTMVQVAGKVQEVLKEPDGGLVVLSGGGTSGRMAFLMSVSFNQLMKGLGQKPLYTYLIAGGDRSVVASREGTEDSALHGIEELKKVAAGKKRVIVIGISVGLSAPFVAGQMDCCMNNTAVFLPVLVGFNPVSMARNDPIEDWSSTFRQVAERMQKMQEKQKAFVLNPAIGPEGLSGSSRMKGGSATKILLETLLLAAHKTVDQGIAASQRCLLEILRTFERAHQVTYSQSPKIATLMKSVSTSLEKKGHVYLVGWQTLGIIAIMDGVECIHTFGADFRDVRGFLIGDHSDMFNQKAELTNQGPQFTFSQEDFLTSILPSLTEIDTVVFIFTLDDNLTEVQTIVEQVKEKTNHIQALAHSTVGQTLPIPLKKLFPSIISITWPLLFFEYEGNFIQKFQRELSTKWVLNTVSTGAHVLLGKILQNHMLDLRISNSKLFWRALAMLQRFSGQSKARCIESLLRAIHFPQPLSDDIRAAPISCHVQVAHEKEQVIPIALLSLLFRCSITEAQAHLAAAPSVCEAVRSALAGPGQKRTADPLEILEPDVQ

Turning to `O=c1oc2ccccc2c(O)c1C(CC(O)c1ccc(-c2ccc(Br)cc2)cc1)c1ccccc1` (centres undefined), the Potency result in test [1] is “inactive”. Moreover, the values for the max response in [2], in [3] and in test [4] were -8.71% (inactive), -15.4% (inactive) and -5.59% (inactive), respectively. For the same compound, in test [5], the Potency was 31.6 µM (active).

For `COc1ccc(Cc2nccc3cc(OC)c(OC)cc23)cc1OC`, in test [6], the Potency entry was “inactive”. Also, in test [7], the result was inactive. Besides, in [3], the max response was 8.87% (inactive) and -8.15% (inactive).

As for `Cc1cccc(C)c1NC(=O)CN1CCCC1=O`, the Potency entry in test [6] was “inactive”. Moreover, the call in test [8], in test [9], in [7], in test [10] and in test [11] was inactive. For the same compound, the max response in test [3] was 12.6% (inactive). This compound came in with a parasite growth, % of DMSO control in [12] of 101%. In addition, the parasite growth remaining, % of DMSO control (lower = more inhibition) in test [13] worked out at 99.6%. Further, the parasite growth, % of control (lower = inhibition) in [14] was determined as 129%. Moreover, in test [15], the growth, % of control was determined as 89.5%.

`O=c1[nH]c2ccccc2n1CCCN1CCC(n2c(=O)[nH]c3cc(Cl)ccc32)CC1`: the Potency result in test [6] was “inactive”. Also, the call in test [8], in [9], in test [7], in test [10] and in test [11] was inactive. In [3], the max response was -7.84% (inactive) and 21.7% (inactive). Also, the parasite growth, % of DMSO control in [12] stood at 26.8%. The parasite growth remaining, % of DMSO control (lower = more inhibition) in [13] stood at 52.4%. In [14], the parasite growth, % of control (lower = inhibition) was 31.2%. In addition, the growth, % of control in [15] is 14%.

For the compound `C[C@H]1O[C@@H](O[C@H]2[C@@H](O)C[C@H](O[C@H]3[C@@H](O)C[C@H](O[C@H]4CC[C@@]5(C)[C@H](CC[C@@H]6[C@@H]5CC[C@]5(C)[C@@H](C7=CC(=O)OC7)CC[C@]65O)C4)O[C@@H]3C)O[C@@H]2C)C[C@H](O)[C@@H]1O`, the Potency entry in test [1] is “inactive”. For the same compound, the max response in [3] is -3.93% (inactive). In addition, the Potency in [4] was 0.0562 µM (active).

`O=C1NCN(c2ccccc2)C12CCN(CC1COc3ccccc3O1)CC2` (centres undefined): in [6], the Potency was 3.01 µM (active). The compound was called inactive in test [8], in test [9], in test [7], in [10] and in [11]. In addition, the max response in test [3] was -1.23% (inactive) and 22.3% (inactive).

Take `CC(=O)[C@H]1CC[C@H]2[C@@H]3CC[C@H]4C[C@](C)(O)CC[C@]4(C)[C@H]3CC[C@]12C`: the call in test [8], in test [9], in [7], in test [10] and in test [11] was inactive. In addition, the max response in [3] is -7.05% (inactive) and 9.26% (inactive).

Turning to `N#CC(C#N)=Cc1ccc(O)c(O)c1`, in test [6], the Potency result was “inactive”. In addition, the result in test [7], in test [10] and in test [11] was inactive. In addition, the max response in test [3] is 25.4% (inactive).

For the compound `Oc1ccc(Cl)cc1Cc1ccccc1`, the Potency result in [1], in [16] and in test [5] was “inactive” each time. Besides, the max response was 1.75% (inactive) and 7.8% (inactive) in [2]; -3.88% (inactive) and -14.6% (inactive) in test [3]; -10.2% (inactive) and -5.38% (inactive) in test [4].

As to `NN=C(N)N`, the Potency result in test [6] is “inactive”. The compound was called inactive in test [8], in test [9], in [7], in test [10] and in test [11]. Besides, in test [3], the max response was 9.75% (inactive) and 23.5% (inactive).
